# Screening results as filed in PubChem.
# JMJD2E inh: qHTS Assay for Inhibitors of Human Jumonji Domain Containing 2E (JMJD2E). Lysine-specific demethylase 4E (Homo sapiens), B2RXH2. 1.6% of 230,000 active. JMJD2E catalytic domain, FDH-coupled NADH fluorescence (FDH is formaldehyde dehydrogenase). Potency, µM (titrated, usually from 57.1 µM), inactives show at the highest dose activity change, negative = inhibition, usual class: inhibitors; active = well fitted inhibition curve with a large enough effect, not every such curve was filed as active; inconclusive = small, poorly fitted or top-dose-only effect, or another doubt; inactive = no such curve, though single readings can be large or run the other way;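 also: potency is read from the fitted curve at half-maximal effect; 0% = wells with enzyme and -100% = buffer wells without enzyme; nearly all actives have a fitted effect of over 50% in size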
# Tau fluor cs: Counterscreen qHTS for Inhibitors of Tau Fibril Formation, Fluorescence Polarization; tau K18 P301L Alexa594 fluorescence, heparin fibrillization; Potency, µM (highest dose often 57.7 µM), for the others: at the top dose activity change, negative = decrease; 0.93% of 280,000 active; also: potency is read from the fitted curve at half-maximal effect; % is scaled to controls: 0 for no effect and ±100 for the full control effect; nearly all actives have a fitted effect of over 55% in size
#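 Human K18 P301L tau (15 uM unlabeled plus 0.24 uM Alexa 594-labeled, final) in 100 mM sodium acetate pH 7 was mixed with compound and 20 uM heparin and incubated 6 hr at 37 C.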
# RGS12 GoLoco inh-1: qHTS Assay for Inhibitors of RGS12 GoLoco Motif Activity (Red Fluorophore). Guanine nucleotide-binding protein G(i) subunit alpha-1 (Homo sapiens), P63096. Gai1:RGS12 GoLoco peptide FP, rhodamine, 10 min. Potency, µM (series often up to 61.6 µM), for the others: at the top dose activity, negative = inhibition, most hits filed as inhibitors. 0.44% of 230,000 active; active = well fitted inhibition curve with a large enough effect, not every such curve was filed as active; inactive = no such curve, though single readings can be large or run the other way; also: potency is read from the fitted curve at half-maximal effect; % is scaled to controls: 0 for no effect and ±100 for the full control effect; nearly all actives have a fitted effect of over 30% in size
# Target sequence (P63096 whole entry, looked up): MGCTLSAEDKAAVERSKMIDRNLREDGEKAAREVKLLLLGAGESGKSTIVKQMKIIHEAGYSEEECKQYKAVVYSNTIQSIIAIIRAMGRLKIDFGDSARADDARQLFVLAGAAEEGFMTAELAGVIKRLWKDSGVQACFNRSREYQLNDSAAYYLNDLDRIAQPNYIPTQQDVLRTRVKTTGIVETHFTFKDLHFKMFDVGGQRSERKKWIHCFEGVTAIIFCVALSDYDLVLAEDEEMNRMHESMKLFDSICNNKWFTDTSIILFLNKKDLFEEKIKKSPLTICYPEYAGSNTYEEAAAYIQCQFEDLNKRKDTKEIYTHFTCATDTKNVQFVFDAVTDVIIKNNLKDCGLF
# Tau fibril ThT: qHTS for Inhibitors of Tau Fibril Formation, Thioflavin T Binding; 2.1% of 270,000 active; AID 1460, 2008; Potency, µM (titrated, usually from 57.4 µM), without a hit: at the highest dose activity, negative = inhibition, most hits filed as inhibitors; recombinant tau K18 P301L (four-repeat tau fragment), heparin-induced fibrillization, ThT fluorescence; Microtubule-associated protein tau (Homo sapiens), P10636; also: potency is read from the fitted curve at half-maximal effect; % is scaled to controls: 0 for no effect and ±100 for the full control effect; nearly all actives have a fitted effect of over 55% in size
# Target sequence (P10636 561-689 P618L limits assumed): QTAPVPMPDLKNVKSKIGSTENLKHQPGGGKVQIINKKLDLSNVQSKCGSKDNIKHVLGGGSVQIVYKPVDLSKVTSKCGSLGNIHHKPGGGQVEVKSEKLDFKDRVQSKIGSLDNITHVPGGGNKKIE
#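 In this qHTS, human K18 P301L tau is incubated with compound and heparin for 6 hr at 37 C, and Thioflavin T fluorescence then reports fibril load.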
# Tau fibril FP: qHTS for Inhibitors of Tau Fibril Formation, Fluorescence Polarization; Microtubule-associated protein tau (Homo sapiens), P10636; K18 P301L tau heparin fibrillization, Alexa594 FP, 6 h; Potency, µM (titrated, usually from 57.7 µM), inactives show top-dose activity, negative = inhibition, hits mostly inhibitors; 0.39% of 280,000 active; also: potency is read from the fitted curve at half-maximal effect; % is scaled to controls: 0 for no effect and ±100 for the full control effect; nearly all actives have a fitted effect of over 55% in size
#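 Human K18 P301L fragment (15 uM unlabeled plus 0.24 uM Alexa 594-labeled) in 100 mM sodium acetate pH 7 with compound, aggregation induced by 20 uM heparin for 6 hr at 37 C. ThT (30 uM) added for 1 hr, then Alexa 594 FP read.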
# RGS12 GoLoco inh-2: Confirmation qHTS Assay for Inhibitors of RGS12 GoLoco Motif Activity (Red Fluorophore); shares compounds with RGS12 GoLoco inh-1; Gai1/rhodamine-RGS12 GoLoco peptide fluorescence polarization; Potency, µM (titrated, usually from 57.1 µM), inactives show at the top dose activity, negative = inhibition, most hits filed as inhibitors; 50% of 110 active; AID 2390, 2010
# * hit, by the source's call; ? = inconclusive; . = not tested or not shown; ! = repeats disagree; [ ] = remark or other dose. Hits are enriched below; roughly 3.4% of the tested compounds scored in any of these assays. Unless noted, calls follow the shape of the dose curve; as a rule, active = well fitted curve in the direction sought with a large enough effect; inconclusive = small, poorly fitted or top-dose-only effect, or another doubt; inactive = no such curve, though single readings can be large; an effect the other way counts as inactive or inconclusive.
SMILES,JMJD2E inh,Tau fluor cs,RGS12 GoLoco inh-1,Tau fibril ThT,Tau fibril FP,others
CC1=C(O)C(=O)C=C2C1=CC=C1[C@]2(C)CC[C@@]2(C)C3C[C@](C)(C(=O)O)CC[C@@]3(C)CC[C@@]12C (some centres undefined),?,?,-30%,?,?,
O=C(N/N=C/c1c(O)n(CCc2ccccc2)c(=O)[nH]c1=O)c1ccccc1O,28µM*,12%[0.0958 µM],25%,.,9%[0.0958 µM],
NC(N)=Nc1ccc2[nH]c3c(c2c1)C[C@@]1(O)[C@H]2Cc4ccc(O)c5c4[C@@]1(CCN2CC1CC1)[C@H]3O5,10µM*,-4%,2.8µM*,1%,-1%,RGS12 GoLoco inh-2=7.9µM*
COc1c(O)c2c(=O)cc(OC)c3c4c(OC)cc(=O)c5c(O)c(OC)c(C[C@@H](C)OC(=O)c6ccccc6)c(c(c1C[C@@H](C)OC(=O)Oc1ccc(O)cc1)c23)c54,.,?,16µM*,-11%,4%,
C=C[C@@H]1CN2CC[C@H]1CC2[C@H](O)c1ccnc2ccccc12 (some centres undefined),.,.,-5%[14.2 µM],.,.,
CC(C)[C@@]1(NC(=O)[C@@H]2C[C@@H]3c4cccc5[nH]cc(c45)C[C@H]3N(C)C2)O[C@@]2(O)C3CCCN3C(=O)[C@H](Cc3ccccc3)N2C1=O (some centres undefined),-9%,7.1µM*[quencher],4%,?,?,
CN(C)CCC(C#N)(c1ccccc1)c1ccccc1,.,.,1%[14.2 µM],.,.,
c1ccc2c(c1)Nc1ccccc1S2,11%,16µM*[quencher],1%,?,7%,
Cn1c(O)c(/C=C2\N=c3ccccc3=C2CCNC(=S)NC2CC2)c(=O)n(C)c1=O,?,-19%,-72%,11µM*,?,
c1cc(CCN2CCCC2)ccn1,-27%,0%,7.1µM*,-6%,-4%,
COc1cc(C(=O)N/N=C/c2ccc(OC(=O)N3CCOCC3)cc2)cc(OC)c1OC,28µM*,3%,9%,-18%,2%,
CC(C)c1ccc(N=Nc2c(O)[nH]c(=O)[nH]c2=O)cc1,-6%,-10%,15%,.,-8%,
CCOc1ccc(N(C(C)C(=O)Nc2cc(Cl)ccc2OC)S(C)(=O)=O)cc1 (centres undefined),.,?,.,?,-12%,
CCN(CC)c1ccc(/C=C/[N+](=O)[O-])cc1,4%,?,151%,16µM*,-9%,
COc1ccc(-n2cnc3cc(C(=O)N4CCC5(CC4)OCCO5)ccc32)cc1,28%,-7%,10%,-5%,-2%,
CCCC[N+]12CCC(CC1)C(=C(c1ccccc1)c1ccccc1)C2,-9%,-7%,7.9µM*,-11%,-14%,RGS12 GoLoco inh-2=16µM*
C[C@@]12CC[C@H]3[C@@H](CC[C@H]4C[C@@H](O)CC[C@]43C)[C@H]1CC[C@@H]2C(=O)C[C@H](O)C(F)(F)F,.,.,3%[14.2 µM],.,.,
N[C@@H](Cn1oc(=O)[nH]c1=O)C(=O)O,20µM*,-12%,7%,-8%,-3%,
C=C1C(O)(c2ccccc2)C2CC[N+]1(C)CC2 (centres undefined),-9%,2%,10µM*,-5%,6%,RGS12 GoLoco inh-2=?
CC(CO)(CO)N=Cc1c(O)n(-c2cccc3ccccc23)c(=O)[nH]c1=O,-2%,-5%,5%,-1%,1%,
Cl.Cl.Cl.Cl.Cl.Cl.N.N.N.N.NNNNN.NNNNN.O.O.[Ru].[Ru].[Ru],32µM*,?,-4%,22µM*,?,
CN1C[C@H](CO)C=C2c3cccc4[nH]cc(c34)C[C@H]21,?,?,13µM*,?,?,
C[N+]12CCC(CC1)C(C#N)(N1CCOCC1)C2 (centres undefined),4%,8%,2.2µM*,3%,-1%,RGS12 GoLoco inh-2=?
C/C1=C\[C@@H](C)C/C=C/[C@H]2[C@@H]3O[C@]3(C)[C@@H](C)[C@H]3[C@H](Cc4c[nH]c5ccccc45)NC(=O)[C@]32C(=O)/C=C/C(=O)[C@@H]1O,-1%,?,-4%,0.89µM*,-19%,
COc1ccc(CN2C(=O)NC(=O)/C(=C\c3ccco3)C2=O)cc1,-25%,-16%,126%,?,?,
SMILES,JMJD2E inh,Tau fluor cs,RGS12 GoLoco inh-1,Tau fibril ThT,Tau fibril FP,others
O=C(N/N=C/c1c(O)n(CCc2ccc(F)cc2)c(=O)[nH]c1=O)c1ccccc1,20µM*,-17%,3%,.,-3%,
COc1cc2c(cc1OC)[C@@]13CCN4C=C5CCO[C@H]6CC(=O)N2[C@@H]1C6[C@H]5C[C@H]43 (some centres undefined),.,.,4%[14.2 µM],.,.,
COc1ccc2c(c1)CC1(CN2C)C(=O)NC(=O)N(CCc2ccccc2)C1=O (centres undefined),-12%,-20%,11%,?,?,
CC(C)N(Cc1ccccc1)C(=O)CCS(=O)(=O)c1ccc2c(c1)oc(=O)n2C,.,-16%,.,?,-5%,
Cc1ccc(C2(c3ccc(C)c(O)c3C)CCN(C)CC2)c(C)c1O,.,.,0%[14.2 µM],.,.,
CC(N)C(O)c1ccc(O)c(O)c1 (centres undefined),16µM*,?,9%,7.9µM*!,?,
CC(C)[C@@]1(NC(=O)[C@@H]2C[C@@H]3c4cccc5[nH]cc(c45)C[C@H]3N(C)C2)O[C@@]2(O)[C@@H]3CCCN3C(=O)[C@H](Cc3ccccc3)N2C1=O,?,2.8µM*[quencher],9%,?,?,
CC(=O)/C=C/c1ccccc1,.,.,7%,.,.,
CC1=NN(c2ccccc2)C(=O)[C@@H]1N=Nc1ccc([As](=O)(O)O)c(O)c1,.,.,-4%[14.2 µM],.,.,
O=C(N/N=C/c1c(O)n(CCc2ccc(F)cc2)c(=O)[nH]c1=O)c1ccncc1,?,-19%,12%,?,12%,
O=C(O)CN1CCN(CC(=O)O)CC(=O)[O][Hg][O]C(=O)C1,.,.,0.45µM*,.,.,
